This is an account of results in PubChem BioAssay (EPA / NIEHS).

Read-out in assay [1]: Interleukin-6 (IL6), IL6 (gene 3569)
Put plainly: BSK_CASM3C_IL6: BioMAP Diversity Plus: CASM3C Assay for Interleukin-6 (IL6) Biomarker Activity for (AID 2283040). The following applies: primary human coronary artery smooth muscle cells; actives raise or lower the signal.

Read-out in assay [2]: Tissue plasminogen activator (tPA), PLAT (gene 5327)
The assay can be described thus: BSK_BE3C_tPA: BioMAP Diversity Plus: BE3C Assay for Tissue plasminogen activator (tPA) Biomarker Activity (AID 2283041).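 On outcome: tPA level quantified by ELISA one day after compound addition.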 The note with it: primary human bronchial epithelial cells; actives raise or lower the signal. In outline:
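Human primary bronchial epithelial cells were dosed with chemical and tPA biomarker levels measured by ELISA 24 hours later. Activity was fitted bidirectionally against DMSO as negative control and baseline.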

Read-out in assay [3]: Interleukin-8 (IL8), CXCL8 (gene 3576)
Put plainly: BSK_CASM3C_IL8: BioMAP Diversity Plus: CASM3C Assay for Interleukin-8 (IL8) Biomarker Activity (AID 2283042).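 Further: IL-8 protein level quantified by ELISA.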 The following applies: primary human coronary artery smooth muscle cells; actives raise or lower the signal.

Read-out in assay [4]: Human Leukocyte Antigen - DR isotype (HLADR), HLA-DRA (gene 3122)
The assay can be described thus: BSK_CASM3C_HLADR: BioMAP Diversity Plus: CASM3C Assay for Human Leukocyte Antigen - DR isotype (HLADR) Biomarker Activity (AID 2283043).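 Further: cell-surface HLA-DR protein level quantified by ELISA.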 The note with it: primary human coronary artery smooth muscle cells; actives raise or lower the signal.

Read-out in assay [5]: Macrophage colony-stimulating factor (MCSF), CSF1 (gene 1435)
The assay can be described thus: BSK_CASM3C_MCSF: BioMAP Diversity Plus: CASM3C Assay for Macrophage colony-stimulating factor (MCSF) Biomarker Activity (AID 2283044).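 Further: M-CSF protein amount quantified by ELISA after 24 h exposure.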 The following applies: primary human coronary artery smooth muscle cells; actives raise or lower the signal.

Read-out in assay [6]: Low-density lipoprotein receptor (LDLR), LDLR (gene 3949)
Put plainly: BSK_CASM3C_LDLR: BioMAP Diversity Plus: CASM3C Assay for Low-density lipoprotein receptor (LDLR) Biomarker Activity (AID 2283045).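 Further: LDLR protein level on the cell surface quantified by ELISA.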 The following applies: primary human coronary artery smooth muscle cells; actives raise or lower the signal.

Read-out in assay [7]: Monocyte Chemoattractant Protein-1 (MCP1), CCL2 (gene 6347)
Put plainly: BSK_CASM3C_MCP1: BioMAP Diversity Plus: CASM3C Assay for Monocyte Chemoattractant Protein-1 (MCP1) Biomarker Activity (AID 2283046).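 Further: MCP-1 level quantified by ELISA 24 h after dosing.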 The note with it: primary human coronary artery smooth muscle cells; actives raise or lower the signal.

The nature of assay [8]: BSK_CASM3C_Proliferation: Cell Proliferation Assessment in the BioMAP Diversity Plus: CASM3C Assay (AID 2283047).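 Further: sulforhodamine B total protein stain as relative cell number at 560 nm; sub-confluent cells exposed 48 h before staining; fitted both ways against DMSO so gain or loss of cell number.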 The following applies: primary human coronary artery smooth muscle cells.
Read-out in assay [9]: Monokine induced gamma interferon (MIG), CXCL9 (gene 4283)
Put plainly: BSK_CASM3C_MIG: BioMAP Diversity Plus: CASM3C Assay for Monokine induced gamma interferon (MIG) Biomarker Activity (AID 2283048).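 Further: MIG protein level measured by ELISA.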 The note with it: primary human coronary artery smooth muscle cells; actives raise or lower the signal.

Read-out in assay [10]: serum amyloid A (SAA), SAA1 (gene 6288)
The assay can be described thus: BSK_CASM3C_SAA: BioMAP Diversity Plus: CASM3C Assay for serum amyloid A (SAA) Biomarker Activity (AID 2283049).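 Further: SAA protein level quantified by ELISA.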 The following applies: primary human coronary artery smooth muscle cells; actives raise or lower the signal.

The structures appear in SMILES notation. Activity calls are given as the source filed them. How the source made its calls: active means hit-call score of the fitted dose curve at least 0.9, where 1 is the maximum; inactive means score below 0.9.

On to `CC1(C)CON(Cc2ccccc2Cl)C1=O`, for which the result in assay [1], in [2], in [3], in [4], in assay [5] and in assay [6] was inactive. The result in [7], in assay [8], in [9] and in assay [10] was inactive.

`O=P(O)(O)CCCl`: the result in assay [1], in assay [2], in [3], in [4], in [5] and in [6] was inactive. For the same compound, the outcome in [7], in assay [8], in assay [9] and in assay [10] was inactive.

With `O=C(O)c1c(Cl)ccc2cc(Cl)cnc12`, the outcome in assay [1], in assay [2], in assay [3], in assay [4], in assay [5] and in assay [6] was inactive. The outcome in assay [7], in [8], in [9] and in assay [10] was inactive.

`COc1cc(Cl)c(OC)cc1Cl`: the outcome in assay [1], in assay [2], in [3], in assay [4], in assay [5] and in assay [6] was inactive. For the same compound, the outcome in [7], in assay [8], in assay [9] and in [10] was inactive.

Usually AC50 stands for the concentration giving half of the maximal activity seen. Regarding `OC(c1ccc(Cl)cc1)(c1ccc(Cl)cc1)C(Cl)(Cl)Cl`, the outcome in assay [1], in [4] and in assay [6] was inactive. Moreover, the AC50 was 13.1 µM (active) in assay [2]; 33.4 µM (active) in assay [3]; 36.2 µM (active) in assay [5]; 35.2 µM (active) in assay [7]; 30.4 µM (active) in [8]; 31.3 µM (active) in assay [9]. For the same compound, the AC50 in assay [10] was 32.2 µM (active).

Regarding `CNC(=O)Oc1cccc2ccccc12`, the outcome in assay [1], in assay [2], in assay [3], in assay [4], in assay [5] and in assay [6] was inactive. For the same compound, the result in assay [7], in assay [9] and in assay [10] was inactive. Also, in assay [8], the AC50 is 26.2 µM (active).

Take `CS(=O)(=O)c1ccc(C(=O)C2C(=O)CCCC2=O)c([N+](=O)[O-])c1`: the result in assay [1], in assay [2], in [3], in assay [4], in [5] and in assay [6] was inactive. The result in assay [7], in assay [8], in assay [9] and in [10] was inactive.

`CCCCC(O)(Cn1cncn1)c1ccc(Cl)cc1Cl` (stereo not given): the result in assay [1], in assay [2], in assay [3], in assay [4], in assay [5] and in assay [6] was inactive. Further, the outcome in [7], in [8], in [9] and in assay [10] was inactive.

Take `CC(C)=CC1C(C(=O)OCc2coc(Cc3ccccc3)c2)C1(C)C` (stereo not given): the result in assay [1], in [2], in [3], in assay [4], in [5] and in assay [6] was inactive. In addition, the result in assay [7], in assay [9] and in assay [10] was inactive. Moreover, in assay [8], the AC50 is 24.6 µM (active).

Consider `COP(=S)(OC)Oc1ccc([N+](=O)[O-])c(C)c1`, for which the outcome in assay [1], in assay [2], in assay [3], in [4], in assay [5] and in assay [6] was inactive. Besides, the outcome in assay [7], in [8], in [9] and in assay [10] was inactive.

For the compound `C=CCOC(=O)C(C)(C)OC(=O)c1cc(-n2c(=O)cc(C(F)(F)F)n(C)c2=O)ccc1Cl`, the result in assay [1], in [2], in assay [3], in assay [4], in [5] and in [6] was inactive. Also, the result in [8] and in [9] was inactive. The AC50 was 12.9 µM (active) in assay [7] and 0.859 µM (active) in assay [10].

On to `CC(C)(C)C(=O)C(Oc1ccc(Cl)cc1)n1cncn1` (stereo not given), for which the result in assay [1], in assay [2], in assay [3], in [4], in [5] and in [6] was inactive. In addition, the result in assay [7], in assay [8], in [9] and in [10] was inactive.

Take `COC(=O)NS(=O)(=O)c1ccc(N)cc1`: the result in assay [1], in [2], in [3], in assay [4], in [5] and in assay [6] was inactive. Further, the outcome in [7], in assay [8], in [9] and in [10] was inactive.

For the compound `CCOc1nc(C(Cl)(Cl)Cl)ns1`, the outcome in [1], in assay [2], in assay [3], in [4], in assay [5] and in [6] was inactive. Further, the result in assay [7], in [8], in assay [9] and in assay [10] was inactive.

As for `CCCCOCN(C(=O)CCl)c1c(CC)cccc1CC`, the AC50 is 4.92 µM (active) in assay [1]; 36.9 µM (active) in [2]; 5.08 µM (active) in [3]; 26.1 µM (active) in assay [4]; 28.8 µM (active) in assay [5]; 33.2 µM (active) in assay [7]. The AC50 in [8] was 27.4 µM (active). The outcome in assay [6], in assay [9] and in [10] was inactive.

As to `CCSC(=O)N1CCCCCC1`, the result in [1], in [2], in assay [3], in [4], in assay [5] and in [6] was inactive. The outcome in assay [7], in assay [8], in assay [9] and in [10] was inactive.

With `COC(=O)N(C(=O)N1CO[C@@]2(C(=O)OC)Cc3cc(Cl)ccc3C2=N1)c1ccc(OC(F)(F)F)cc1`, the result in [1], in assay [2], in [3], in [4], in assay [5] and in assay [6] was inactive. The result in [7], in assay [9] and in assay [10] was inactive. Further, the AC50 in [8] was 12.4 µM (active).

`Cc1cc(C)nc(Nc2ccccc2)n1`: the result in assay [1], in assay [2], in [3], in assay [4], in [5] and in assay [6] was inactive. Moreover, the outcome in assay [7], in assay [8], in assay [9] and in [10] was inactive.
